Assay results as given in PubChem BioAssay (NCATS).
Records with an inconclusive call do not appear. Active and inactive are the calls of the source. Calls come from the whole dose curve; as a rule, active = well fitted curve in the direction sought with a large enough effect; inconclusive = small, poorly fitted or top-dose-only effect, or another doubt; inactive = no such curve, though single readings can be large; an effect the other way counts as inactive or inconclusive.

Assays:
[1] = target: Glutathione peroxidase 1 (Homo sapiens) (UniProt P07203); assay: Primary qHTS Assay for Inhibitors of Recombinant Selenoprotein Glutathione Peroxidase 1 (GPX1) (AID 1845191); conditions: recombinant GPX1, GR-coupled NADPH fluorescence, 15 min; series mostly up to 48.8 µM; note: nearly all actives have a fitted effect of over 65% in size
Summary of the method: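 10 nM GPX1 + cpd, 30 min RT; start w/ 1 mM GSH, 0.5 mM cumene hydroperoxide, 0.5 mM NADPH, 100 nM GR, 0.01% BSA; buffer 50 mM Tris-HCl pH 7.5, 2 mM EDTA, 150 mM NaCl; Fl 340/450, 0 & 15 min.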

[2] = target: Phospholipid hydroperoxide glutathione peroxidase GPX4 (Homo sapiens) (UniProt P36969); assay: Primary qHTS Assay for Inhibitors of Recombinant Selenoprotein Glutathione Peroxidase 4 (GPX4) (AID 1845192); conditions: recombinant GPX4, GR-coupled NADPH fluorescence, 15 min; series mostly up to 50 µM; note: nearly all actives have a fitted effect of over 65% in size
Summary of the method: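 NADPH consumption, followed by fluorescence at 340/450 nm between 0 and 15 min, reports GPX4 activity via coupled glutathione reductase (100 nM). Enzyme 200 nM was pre-exposed to compound 30 min; 0.5 mM cumene hydroperoxide and 1 mM GSH served as substrates.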

[3] = target: Luciferin 4-monooxygenase (Photinus pyralis) (UniProt P08659); assay: Primary firefly luciferase (FLuc) qHTS assay for identification of artifact compounds. (AID 1845220); conditions: purified firefly luciferase, luminescence, 5 min; series mostly up to 54.1 µM; note: nearly all actives have a fitted effect of over 60% in size
Summary of the method: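 Compounds sat 15 min at room temperature with 10 uM luciferin and 10 uM ATP (pH 7.6 Tris acetate). Firefly luciferase (10 nM final) was then added, and luminescence was read 5 min later. Data normalized to no-enzyme and DMSO controls were Hill-fitted.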

[4] = Primary fluorescence-based thiol-reactive (MSTI) qHTS assay for identification of artifact compounds. (AID 1845221); conditions: MSTI thiol-reactivity probe, 1 h; series mostly up to 53.8 µM;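 note: thiol-reactive compounds lower the probe fluorescence signal; nearly all actives have a fitted effect of over 65% in size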
Summary of the method: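 One-hour, room-temperature, dark incubation of compound with 4 uM MSTI in PBS (pH 7.4, 2% DMSO) precedes a fluorescence read at 525 nm excitation, 598 nm emission; Hill-equation fitting yields concentration-response values.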

[5] = Primary redox qHTS assay for identification of artifact compounds. (AID 1845223); conditions: Amplex Red/HRP redox cycling with DTT, fluorescence; series mostly up to 53.8 µM
Summary of the method: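 Amplex Red (25 uM) and HRP (250 mU/mL) in HBSS, with compounds for 15 min, then 250 uM DTT for 30 min, room temperature, dark. Fluorescence 525/598 nm read; normalized to DMSO and 10 uM DA3003; Hill fit.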

[6] = system: Nanoluciferase (engineered Oplophorus gracilirostris luciferase); assay: Primary Nanoluciferase (NLuc) qHTS assay for identification of artifact compounds. (AID 1845222); conditions: NLuc-conditioned medium, Nano-Glo luminescence, 5 min; series mostly up to 54.1 µM
Summary of the method: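 Luminescence from secreted NLuc (filtered, 1:55-diluted S16 cell medium) read 5 min after Nano-Glo substrate; compounds preincubated 15 min, RT. Hill fits of inhibition normalized to DMSO and no-enzyme.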

Measured: Potency

Sequence of Phospholipid hydroperoxide glutathione peroxidase GPX4 (Homo sapiens) (P36969 whole entry, looked up): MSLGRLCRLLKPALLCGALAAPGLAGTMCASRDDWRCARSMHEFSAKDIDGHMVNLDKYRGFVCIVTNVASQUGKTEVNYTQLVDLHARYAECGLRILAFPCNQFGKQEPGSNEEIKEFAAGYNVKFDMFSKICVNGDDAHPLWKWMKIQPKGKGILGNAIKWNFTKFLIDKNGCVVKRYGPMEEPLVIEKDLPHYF
Sequence of Glutathione peroxidase 1 (Homo sapiens) (P07203 whole entry, looked up): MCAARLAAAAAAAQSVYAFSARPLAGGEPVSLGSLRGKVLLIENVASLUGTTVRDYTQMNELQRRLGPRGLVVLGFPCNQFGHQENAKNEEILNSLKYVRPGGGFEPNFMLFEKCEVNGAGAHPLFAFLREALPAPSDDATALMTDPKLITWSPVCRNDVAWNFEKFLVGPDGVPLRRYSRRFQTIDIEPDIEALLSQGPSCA

C#Cc1cccc(Nc2nc3cc(C(=O)O)ccc3c3cncnc23)c1
inactive: [1] | [2] | [3] | [4] | [5]

O=C1c2ccc(Nc3ccc(F)cc3F)cc2CCc2ccc(OCC(O)CO)cc21 (configuration not stated)
inactive: [1] | [2] | [3] | [4] | [5]

Cc1ccc(F)cc1S(=O)(=O)N[C@@H]1CCN(Cc2ccc(OC(C)C)cc2)C1
inactive: [1] | [2] | [3] | [4] | [5]

Cc1ccc(C)c(NC(=O)[C@@H]2CCCN2S(=O)(=O)c2cccc3cccnc23)c1
inactive: [1] | [2] | [3] | [4] | [5]

CCCCNc1ncc(-c2ccc(CN3CCOCC3)cn2)c(NC2CCC(O)CC2)n1 (configuration not stated)
inactive: [1] | [2] | [3] | [4] | [5]

C/C(=C/CO)CCC1C(C)CCC2C(C)(C)CCCC12C (configuration not stated)
inactive: [1] | [2] | [3] | [4] | [5]

C=CC(=O)N1CCN(C(=O)CNc2cc(-c3ccccc3Cl)c(Cl)cc2OC)CC1
inactive: [1] | [2] | [3] | [6]

C/C(=C\Cc1c(O)c(Cl)c(C)c(C=O)c1O)CC/C=C(\C)[C@H]1CC(=O)C(C)(C)O1
inactive: [1] | [2] | [3] | [6]

C[C@@H]1C[C@H](C)CN(CCC(=O)Nc2ccc(Br)cc2)C1
inactive: [1] | [2] | [3] | [4] | [5]

CC(F)(F)CN1CCOc2c(nn(-c3ccccc3Cl)c2-c2ccc(Cl)cc2)C1=O
inactive: [1] | [2] | [3] | [4] | [5]

C[C@H](Nc1ncnc2nc[nH]c12)c1cc2cccc(Cl)c2c(=O)n1-c1ccccc1
inactive: [1] | [2] | [3] | [4] | [5]

CC1(C)CCCC2(C)C1C(OC(=O)/C=C/C=C/C=O)C=C1COC(=O)C12O (configuration not stated)
inactive: [1] | [2] | [3] | [4] | [5]

COc1nc2ccc(Br)cc2cc1[C@@H](c1ccccc1)[C@@](O)(CCN(C)C)c1cccc2ccccc12
inactive: [1] | [2] | [3] | [4] | [5]

Cc1ccc(N2CCN(CCC3NC(=O)c4ccccc43)CC2)cc1C (configuration not stated)
inactive: [1] | [2] | [3] | [6]

Cc1cc(CS(=O)(=O)c2ccccc2)cc(OCc2ccc(CN3CCCC3CO)cc2)c1 (configuration not stated)
inactive: [1] | [2] | [3] | [4] | [5]
